Substitutions are numbered along the chain they refer to. Over roughly 24,000 sequences, “enrichment r” has its median near 0.99; the highest 2% begin near 3.7. The sample holds the highest values, similar sequences and a random draw of the others, so the mix is not that of the screen.
T1: UNK ZnF1-3 (human, UniProt Q9C0B0 31-174)
T1 sequence: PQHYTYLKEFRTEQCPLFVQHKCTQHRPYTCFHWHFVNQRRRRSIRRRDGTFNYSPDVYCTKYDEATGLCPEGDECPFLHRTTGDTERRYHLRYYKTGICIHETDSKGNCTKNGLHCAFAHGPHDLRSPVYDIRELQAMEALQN

B1: chr16:45382771:45382772:-_ENSMUSG00000022661_ENSMUST00000163230|mus_mus|mus_mus_mus_hu_True|18_68 (ssRNA)
RNA: GGGAGUUCUACAGUCCGACGAUCCUGGGUCAUGUUAUAAGACAAAUGGACAGGGAGGGCAUGCUUCUGUAAAGAUGUGAGCUAUUGUCUAAGACUAACAAUAUUUAUCUAGCUAUAUAAAAAUAAGAAAUGAAUAAGUUAAGACAACAGAGGAUUGAGCAUCA
B2: chr3:139078181:139078182:-_ENSG00000184432_ENST00000507777|hu_mus|FALSE|FALSE (ssRNA)
RNA: GGGAGUUCUACAGUCCGACGAUCCUGACUGGGUAAGUAAGUUCGGGCCAGGAAGGCAGCUUCUGGGAGUCUUCCUGUUCUGAUCAAGAGCUCUAGGCAAGCAUCAAGCUUGCCCUGUAAAAAAUAGCUCAUGAAUGCCACGUUCAACAGAGGAUUGAGCAUCA
B3: chr8:35894604:35894605:-_ENSMUSG00000031529_ENSMUST00000033929|mus_hu|FALSE|FALSE (ssRNA)
RNA: GGGAGUUCUACAGUCCGACGAUCCUAUAGCAAUGCUUUAUAGAAGACAAACAGCUUAUUUCUAGGCUGUCAGGGACUUCUAGAAUAUUGAUGUUGUUAUUAGAAACAAUCCUCUGUAAUCCAGUCCCAGGUUGAAAUCUGAUCCAACAGAGGAUUGAGCAUCA
B4: chr1:151039735:151039736:+_ENSG00000213190_ENST00000368921|hu_mus|FALSE|FALSE (ssRNA)
RNA: GGGAGUUCUACAGUCCGACGAUCCCCAGGCCUUCCAGCUCCGACAGAUCCAGUUCUGGGAUGGGCAUCCUCCAGAAAAGAAAGGAGCUGUACUGGCUACUUACAGGGUCCCUCAUGAUCCCCUGUUAGCAAUGAAUGACUAGGCAACAGAGGAUUGAGCAUCA
B5: chr16:45382771:45382772:-_ENSMUSG00000022661_ENSMUST00000163230|mus_mus|mus_mus_mus_hu_True|38_68 (ssRNA)
RNA: B1 RNA with U105G, A106C, U117A, A121U, U123A, A124G, A125U, G126U
B6: chr7:19156472:19156473:-_ENSG00000122691_ENST00000242261|hu_mus|FALSE|FALSE (ssRNA)
RNA: GGGAGUUCUACAGUCCGACGAUCGCUGCAGCUUGCCAUCUUGGAGUCCAGCUCGUCGCUCUGCAGGACCUGGUACAGGAAGUCGAUGUACCUGGCCGCCAGUUUGAGGGUCUGAAUCUUGCUCAGCUUGUCCGAGGGCAGCGUCAACAGAGGAUUGAGCAUCA
B7: chr12:39756943:39756944:-_ENSG00000139116_ENST00000544797|hu_mus|hu_hu_hu_mus_False|28_58 (ssRNA)
RNA: GGGAGUUCUACAGUCCGACGAUCGGUUUGGCUGUUACCCCCAAGGGAAUCCUGCAAGAGUCUUGUCAGCUUAGAGUCUCUAUAGGGGACAUGGGUGGCUCUCUUGCUCUUGUCUCCCAAGGCGCUGAUUACAUUCCCAAGAGCCAACAGAGGAUUGAGCAUCA
B8: chr8:95500983:95500984:-_ENSG00000164944_ENST00000437199|hu_hu|hu_hu_hu_mus_True|8_88 (ssRNA)
RNA: GGGAGUUCUACAGUCCGACGAUCAGAACACAUCUAUCGAGUAAAGGGAGCGUACAUACGGCCUCUACCACUGCCUCCACUAACAAACUUUCCUCUCGAGCCUCCACUGCCGCUAUUUGUACUAGCCCCAGGAAGGUCCAGGCCCAACAGAGGAUUGAGCAUCA
B9: chr17:90989275:90989276:-_ENSMUSG00000024109_ENSMUST00000160844|mus_mus|motif|central (ssRNA)
RNA: GGGAGUUCUACAGUCCGACGAUCAGAUGUUGUCUUGAAUUGGAAAAAUAGAUGCAUAGAGGUGUAGGCUUGCAAUGUAGCGGAGGCAACAUAGCUCGAUUUGGUCUUGAAGGUGACAGGAUCUGCGAUGAUGUUCCUGAAUCCCAACAGAGGAUUGAGCAUCA
B10: chrX:103214973:103214974:+_ENSMUSG00000031231_ENSMUST00000033582|mus_hu|FALSE|FALSE (ssRNA)
RNA: GGGAGUUCUACAGUCCGACGAUCAACAAUACAGAAAGUGGCUCCACUAGCUAAUACAGCAUUACCGUAUUUGUCAUGAAAAUCAGGUGUACGUUUCUGGUGGCUCUGCCUUGCCAUUGUUUGCUGAAUGCUUCGAACUUGGAGCAACAGAGGAUUGAGCAUCA
B11: chr2:35989780:35989781:-_ENSMUSG00000026889_ENSMUST00000028251|mus_hu|FALSE|FALSE (ssRNA)
RNA: GGGAGUUCUACAGUCCGACGAUCGCAUUCUCCAGGGGAAGAGUUUUGGUUUCUGCUUCCAUCAAUGUCUAUGAAAUACUCGUGGCCUCGGCGUGGUGCUCUCAGCUCAUGCCCGGAAACCAGGUCCCGACGCCGCGGUCAGACCAACAGAGGAUUGAGCAUCA
B12: 37444673_37445709_2339_CDS_ENSMUSG00000026113_ENSMUST00000027287|mouse|control|control (ssRNA)
RNA: GGGAGUUCUACAGUCCGACGAUCGUAGAGCUGCCGCAGGAAGCCACCGUCGUGCAGGCAGUUCCUCAGCUUGAUGAUAAAGCCACAGAUGAGGGCUGUCAGGGUUUGGCAGAAGACGACGUCACGGCGAUACUGCAGGCUGAGCAACAGAGGAUUGAGCAUCA
B13: chr5:106037793:106037794:+_ENSMUSG00000054720_ENSMUST00000067924|mus_mus|FALSE|FALSE (ssRNA)
RNA: GGGAGUUCUACAGUCCGACGAUCUGUUGUCUUGUGUGGAAAAGGAAAAAAAAAUAAUAUAGGAAAGGCAUUAGGACUACCUAAUUCUUUAUAUUGUAUUUGGUAGAAGCAUGUUUCAGUCAUACUCUGAUGAAAAAUAAGUUACAACAGAGGAUUGAGCAUCA
B14: chrX:119742084:119742085:+_ENSG00000232119_ENST00000371317|hu_hu|FALSE|FALSE (ssRNA)
RNA: GGGAGUUCUACAGUCCGACGAUCAAAAGGAUAUUUGUGAAGUAAUCUUAGGGUUGGAUAAAAAGGCCCUUCUCUUUGUCUAAAAAAGAGUAAUUCUCCAUUUACUGUAAGGAUUUCUAUAUGUUCAUGGCAUCGGACUAUUUUCAACAGAGGAUUGAGCAUCA
B15: chr5:106037793:106037794:+_ENSMUSG00000054720_ENSMUST00000067924|mus_mus|motif|central (ssRNA)
RNA: B13 RNA with U77G, A78G, U81G, A82G
B16: chr14:46222469:46222470:-_ENSMUSG00000037697_ENSMUST00000051310|mus_hu|FALSE|FALSE (ssRNA)
RNA: GGGAGUUCUACAGUCCGACGAUCAUUCUCUGAAACUGAGGUAGGUUCUUUAGCUGGGUUGAGAAAGCUUGGCUUCAUAUGUUCAUAAGGUAAAGGAUUUGAAGUAUUGUACCAGUGGAUCUGGACAGGUGAAAUGUUGCUGUACAACAGAGGAUUGAGCAUCA
B17: chr5:106037793:106037794:+_ENSMUSG00000054720_ENSMUST00000067924|mus_hu|motif|central (ssRNA)
RNA: GGGAGUUCUACAGUCCGACGAUCCUUUGUGUACAUUUUGUGUGAAAAGGAAAAAAAAAUAGGAAAGGCAUUAAGACGGCCGGAUUAUUUAUACUGUAUUUGGUAGAAGCGUGUUUCAGUCAAACUUUAACGAAAAAUAAGUUACAACAGAGGAUUGAGCAUCA
B18: chr21:32491406:32491407:-_ENSG00000156299_ENST00000286827|hu_hu|motif|central (ssRNA)
RNA: GGGAGUUCUACAGUCCGACGAUCCAUAGUAUUUUAAACCCUUCUUAGGAAGUGGACAUUGUGACAUGGGAAAAGAAAAAGCGGUAAACCUUUUUUUAAAAAAAAAAAAAAAAUUGAAAGUGCUAUAACUUGUUUUUCUUCUUACAACAGAGGAUUGAGCAUCA
B19: 57185256_57189016_303_CDS_ENSG00000146143_ENST00000607273|human|control|control (ssRNA)
RNA: GGGAGUUCUACAGUCCGACGAUCUUCAUCUUCUAAGUUUUCUCUGUAGGAAAACUUGAGCUUCCGAAGCUCACUCUCCAACUUACUCUGGUAUUGUUCAGUUCCUUUCACAUAGCUCACUCCAAGAUUUUCAACUGAUUUUAACAACAGAGGAUUGAGCAUCA
B20: chr11:9308113:9308114:-_ENSG00000166471_ENST00000528080|hu_hu|motif|central (ssRNA)
RNA: GGGAGUUCUACAGUCCGACGAUCAUUAGGCAGAAAUGGUGUUAUUCUCAAAAAUAUAAUGUAGUUAAUGAGAUGUUCUCGGUGACGUUCAACCUGCUGUGACCAUUUUACUGCUUUCUCUGUUAGGUAUUUGUAUACAACUGGCAACAGAGGAUUGAGCAUCA
B21: chr14:57521665:57521666:+_ENSMUSG00000021945_ENSMUST00000022511|mus_mus|FALSE|FALSE (ssRNA)
RNA: GGGAGUUCUACAGUCCGACGAUCAACAACGUCAUCAUCAUCUUCUACUGAUGAGUUCUGAAACUUACUAGAUCUAGACACUAAAGGAUUAGGUGGGCCACUAAAUGAAUUUCCUACGUUCGUGAGACUAGUUGCCAUGGCUGUCAACAGAGGAUUGAGCAUCA
B22: chr4:76721835:76721836:+_ENSG00000138768_ENST00000264904|hu_mus|hu_hu_hu_mus_True|58_108 (ssRNA)
RNA: GGGAGUUCUACAGUCCGACGAUCGUUGGCUGGGGUUUUCUGAGACGCUCUGGAAUAUAACUCAUGUUUGCUAAUAAUCCUAGUUUCCUCUAUGAAAUUCUCUUUGCCAAUCCUCUUCUCUAUUAGUUGCUUUAGUUUCUCUUUCAACAGAGGAUUGAGCAUCA

biological target: T1, UNK ZnF1-3; assay: nsRBNS (natural sequence RNA bind-n-seq); RBNS binding buffer (assumed for nsRBNS): 25 mM Tris pH 7.5, 150 mM KCl, 3 mM MgCl2, 0.01% Triton X-100, 500 ug/ml BSA, 20 U/ml SUPERase-In, 4 C; UNK is unkempt and MSI1 is Musashi-1; names of the RNAs are library labels; protein concentration not given here; high values mean tight binding

| Binder | binding signal [enrichment R] |
| --- | --- |
| B1 | 5.64 |
| B2 | 0.848 |
| B3 | 0.4 |
| B4 | 1.11 |
| B5 | 9.94 |
| B6 | 0.84 |
| B7 | 0.774 |
| B8 | 1.68 |
| B9 | 1.21 |
| B10 | 1.13 |
| B11 | 0.583 |
| B12 | 1.01 |
| B13 | 4.57 |
| B14 | 0.455 |
| B15 | 5.1 |
| B16 | 1.5 |
| B17 | 3.77 |
| B18 | 1.34 |
| B19 | 0.6 |
| B20 | 1.85 |
| B21 | 1.09 |
| B22 | 0.387 |

Reference: paper PMC12136788
